From the supplement of paper PMC9262897, “Low-cost anti-mycobacterial drug discovery using engineered E. coli” (Nature Communications, 2022)
Structures can show the parent of a compound that is named as a salt. ± gives the standard deviation of the averaged measurements.

Assays:
Test in all cases: growth (OD600 after 10 h); higher = more growth (less inhibition)
[1] = system: E. coli TESEC Alr+ wild-type control; conditions: compound 0.1 mM; raw OD600 reference: median of DMSO wells 0.241, cell-free background 0.041
Experimental: (§1)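 TESEC Mtb Alr E. coli, or the Alr+ wild-type control, in 384-well plates with Prestwick library compounds at 0.1 mM and 1% DMSO, across arabinose induction levels of 1E3 to 1E7 nM. Growth is read as OD600 after 10 h at 37 °C in triplicate biological replicates.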

[2] = system: E. coli TESEC Mtb Alr; conditions: compound 0.1 mM
Experimental: as §1

[3] = system: E. coli TESEC Mtb Asd; conditions: compound 0.1 mM
Experimental: (§2)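 TESEC E. coli strains in which the native enzyme is deleted and replaced by arabinose-inducible Mtb Asd, DapB, CysH or TrpD, each grown in its selective medium. Strains were screened against the Prestwick library at 0.1 mM and 1% DMSO in 384-well format at low and high arabinose induction. Growth is read as OD600 after 10 h in triplicate.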

[4] = system: E. coli TESEC Mtb DapB; conditions: compound 0.1 mM
Experimental: as §2

[5] = system: E. coli TESEC Alr+ wild-type control; conditions: compound 0.1 mM; raw OD600 reference: median of DMSO wells 0.49, cell-free background 0.052
Experimental: (§3)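 TESEC Mtb Alr E. coli (ΔaraC ΔtolC ΔentC Δalr ΔdadX, arabinose-inducible Mtb Alr) or the Alr+ wild-type control strain, grown in defined M9-fructose medium without D-alanine in 96-well plates with Prestwick library compounds at 0.1 mM and 1% DMSO. Low Alr induction is 0.1 µM arabinose and high induction is 10 mM arabinose.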

[6] = system: E. coli TESEC Mtb Alr; conditions: compound 0.1 mM; remark: listed apart in the source
Experimental: as §3

[7] = arabinose 1000 nM, raw OD600 reference: median of DMSO wells 0.294, cell-free background 0.041
[8] = arabinose 10000 nM, raw OD600 reference: median of DMSO wells 0.264, cell-free background 0.041
[9] = arabinose 100000 nM, raw OD600 reference: median of DMSO wells 0.201, cell-free background 0.041
[10] = arabinose 1000000 nM, raw OD600 reference: median of DMSO wells 0.193, cell-free background 0.041
[11] = arabinose 10000000 nM, raw OD600 reference: median of DMSO wells 0.146, cell-free background 0.041
[12] = arabinose induction (level): High, raw OD600 reference: median of DMSO wells 0.331, cell-free background 0.041
[13] = arabinose induction (level): Low, raw OD600 reference: median of DMSO wells 0.417, cell-free background 0.041
[14] = arabinose induction (level): High, raw OD600 reference: median of DMSO wells […], cell-free background 0.041
[15] = arabinose induction (level): Low, raw OD600 reference: median of DMSO wells 0.227, cell-free background 0.041
[16] = arabinose 100 nM, raw OD600 reference: median of DMSO wells 0.413, cell-free background 0.052
[17] = arabinose 10000000 nM, raw OD600 reference: median of DMSO wells […], cell-free background 0.052

| Compound | growth [1] | growth [2, 7] | growth [2, 8] | growth [2, 9] | growth [2, 10] | growth [2, 11] | growth [3, 12] | growth [3, 13] | growth [4, 14] | growth [4, 15] | growth [5] | growth [6, 16] | growth [6, 17] |
| --- | --- | --- | --- | --- | --- | --- | --- | --- | --- | --- | --- | --- | --- |
| CC[N+](CC)(CC)CCC(O)(c1ccccc1)C1CCCCC1 (centres undefined) [Tridihexethyl chloride] | 0.2104 ± 0.0021 | 0.298 ± 0.015 | 0.2775 ± 0.0026 | 0.199 ± 0.019 | 0.185 ± 0.015 | 0.144 ± 0.0075 | 0.349 ± 0.028 | 0.369 ± 0.085 | 0.207 ± 0.026 | 0.233 ± 0.037 | 0.437 ± 0.045 | 0.417 ± 0.0044 | 0.335 ± 0.018 |
| CN1CCC(OC(c2ccccc2)c2ccccc2)CC1 [Diphenylpyraline hydrochloride] | 0.221 ± 0.013 | 0.294 ± 0.021 | 0.256 ± 0.0056 | 0.162 ± 0.0083 | 0.141 ± 0.0025 | 0.1486 ± 0.0014 | 0.237 ± 0.035 | 0.461 ± 0.077 | 0.211 ± 0.013 | 0.246 ± 0.0048 | 0.47 ± 0.021 | 0.4078 ± 0.0034 | 0.303 ± 0.015 |
| C[C@]12CC[C@@H]3c4ccc(OS(=O)(=O)O)cc4CC[C@H]3[C@@H]1CCC2=O [Estropipate] | 0.229 ± 0.0082 | 0.277 ± 0.011 | 0.251 ± 0.0064 | 0.177 ± 0.011 | 0.151 ± 0.011 | 0.127 ± 0.0018 | 0.301 ± 0.023 | 0.413 ± 0.039 | 0.194 ± 0.016 | 0.195 ± 0.013 | 0.534 ± 0.11 | 0.41 ± 0.0049 | 0.267 ± 0.0063 |
| NC(=O)OCC(COC(N)=O)c1ccccc1 [Felbamate] | 0.24 ± 0.0061 | 0.288 ± 0.0029 | 0.26 ± 0.0095 | 0.201 ± 0.023 | 0.204 ± 0.0095 | 0.137 ± 0.0061 | 0.423 ± 0.044 | 0.316 ± 0.031 | 0.224 ± 0.0049 | 0.212 ± 0.0076 | 0.608 ± 0.097 | 0.405 ± 0.011 | 0.369 ± 0.025 |
| C=C1C[C@H]2[C@@H]3C=C(C)C4=CC(=O)CC[C@]4(C)[C@H]3CC[C@]2(C)[C@@]1(OC(C)=O)C(C)=O [Melengestrol acetate] | 0.20603 ± 0.00015 | 0.281 ± 0.013 | 0.295 ± 0.011 | 0.166 ± 0.0027 | 0.176 ± 0.0085 | 0.148 ± 0.0027 | 0.213 ± 0.071 | 0.343 ± 0.11 | 0.187 ± 0.0082 | 0.211 ± 0.036 | 0.205 ± 0.053 | 0.3558 ± 0.0033 | 0.142 ± 0.053 |
| COc1ccc2[nH]c([S+]([O-])Cc3ncc(C)c(OC)c3C)nc2c1 (centres undefined) [Omeprazole] | 0.19 ± 0.0022 | 0.232 ± 0.0033 | 0.2749 ± 0.0018 | 0.168 ± 0.011 | 0.122 ± 0.0034 | 0.131 ± 0.0049 | 0.298 ± 0.04 | 0.388 ± 0.025 | 0.167 ± 0.0081 | 0.1748 ± 0.0014 | 0.409 ± 0.01 | 0.399 ± 0.016 | 0.263 ± 0.018 |
| CN1CCN(C(c2ccccc2)c2ccc(Cl)cc2)CC1 (centres undefined) [Chlorcyclizine hydrochloride] | 0.179 ± 0.0072 | 0.215 ± 0.021 | 0.174 ± 0.021 | 0.178 ± 0.0045 | 0.07137 ± 0.00015 | 0.1236 ± 0.00055 | 0.149 ± 0.0065 | 0.221 ± 0.0041 | 0.205 ± 0.014 | 0.261 ± 0.032 | 0.4416 ± 0.0038 | 0.4163 ± 0.0041 | 0.222 ± 0.033 |
| CN[C@@H]1[C@@H](O)[C@@H](O[C@@H]2[C@@H](O)[C@H](O[C@H]3OC(CN)=CC[C@H]3N)[C@@H](N)C[C@H]2N)OC[C@]1(C)O [Sisomicin sulfate] | 0.0439 ± 0.00085 | 0.04797 ± 0.00015 | 0.0404 ± 0.00055 | 0.0483 ± 0.00072 | 0.0422 ± 0.00046 | 0.0657 ± 0.002 | 0.075 ± 0.0066 | 0.107 ± 0.055 | 0.144 ± 0.032 | 0.0843 ± 0.01 | 0.198 ± 0.21 | 0.231 ± 0.15 | 0.3071 ± 0.0019 |
| NCCc1ccc(O)c(O)c1 [Dopamine hydrochloride] | 0.1987 ± 0.0012 | 0.27 ± 0.012 | 0.274 ± 0.0041 | 0.201 ± 0.021 | 0.197 ± 0.022 | 0.144 ± 0.009 | 0.335 ± 0.051 | 0.281 ± 0.036 | 0.174 ± 0.0035 | 0.202 ± 0.032 | 0.624 ± 0.051 | 0.4196 ± 0.0037 | 0.333 ± 0.0035 |
| COc1ccc2[nH]cc(CCNC(C)=O)c2c1 [Melatonin] | 0.246 ± 0.0061 | 0.29 ± 0.0068 | 0.27 ± 0.005 | 0.204 ± 0.029 | 0.183 ± 0.0071 | 0.1406 ± 0.0012 | 0.252 ± 0.066 | 0.348 ± 0.11 | 0.202 ± 0.026 | 0.23 ± 0.026 | 0.521 ± 0.086 | 0.409 ± 0.01 | 0.354 ± 0.013 |
| CCOC(=O)NNc1nncc2ccccc12 [Todralazine hydrochloride] | 0.252 ± 0.0065 | 0.3001 ± 0.00089 | 0.252 ± 0.0082 | 0.246 ± 0.03 | 0.181 ± 0.0025 | 0.16 ± 0.005 | 0.361 ± 0.1 | 0.346 ± 0.078 | 0.206 ± 0.011 | 0.275 ± 0.03 | 0.452 ± 0.021 | 0.406 ± 0.0052 | 0.271 ± 0.17 |
| Nc1nc2[nH]cc(CCc3ccc(C(=O)N[C@@H](CCC(=O)O)C(=O)O)cc3)c2c(=O)[nH]1 [Pemetrexed disodium] | 0.258 ± 0.0062 | 0.303 ± 0.017 | 0.274 ± 0.019 | 0.218 ± 0.029 | 0.184 ± 0.0046 | 0.156 ± 0.0069 | 0.281 ± 0.0067 | 0.405 ± 0.063 | 0.19 ± 0.019 | 0.231 ± 0.013 | 0.56 ± 0.081 | 0.416 ± 0.013 | 0.32 ± 0.012 |
| Clc1ccc(CSC(Cn2ccnc2)c2ccc(Cl)cc2Cl)cc1 (centres undefined) [Sulconazole nitrate] | 0.0579 ± 0.0028 | 0.0534 ± 0.0013 | 0.0668 ± 0.0017 | 0.0542 ± 0.00071 | 0.0669 ± 0.0011 | 0.0556 ± 0.0041 | 0.0615 ± 0.0029 | 0.0557 ± 0.0015 | 0.0605 ± 0.00098 | 0.0607 ± 0.0018 | 0.0607 ± 0.0028 | 0.0787 ± 0.039 | 0.0898 ± 0.0077 |
